PubChem BioAssay
For some assays here: Measured potencies and affinities stand elsewhere. Calls of active or inactive are those of the source.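 How the source made its calls, unless noted: active means earlier screen potentiator hit that boosts the TRPC4 ion channel at some dose, with a dose response; inactive means no potentiation, no dose response, or not a prior hit.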

Columns and labels:
[1] = test system: TRPC4 beta (transient receptor potential cation channel C4), mouse; test: TRPC4 cation channel opening, retest – cell-based, Fluo4 calcium, HEK293 TRPC4beta/mu-opioid, duplicates, 10 µM, confirmation (AID 2426;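 active means fluorescence ratio normalized to control raised more than 50% in primary screen plus both repeat runs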;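 on activation: percent rise of integrated ratio over buffer wells lacking compound which define 0%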); settings: Fluo4 calcium fluorescence, at 10 µM; stronger effect = higher value
[2] = test system: transient receptor potential cation channel C4 beta (TRPC4), mouse; test: TRPC4 cation channel opening, second retest – cell-based, second round, Fluo4, HEK293 TRPC4beta/mu-opioid, 1 µM, confirmation (AID 2461;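 active means primary screen active and over 50% activation in each of two duplicate runs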;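 on activation: 0% = wells without test compound as baseline of integrated fluorescence ratio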); settings: Fluo4 calcium fluorescence, at 1 µM; stronger effect = higher value
[3] = test system: TRPC4 (transient receptor potential cation channel C4 beta), mouse; test: potentiation of DAMGO EC20 TRPC4 response – cell-based, second round, Fluo-4, HEK293 TRPC4beta/mu-opioid, 1 µM, confirmation (AID 2554;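 active means primary screen hit whose fluorescence ratio, in both repeats, exceeds the weak agonist control mean by 3 SD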); settings: DAMGO EC20, Fluo-4 calcium flux, at 1 µM; stronger effect = higher value
[4] = test system: TRPC4 beta (transient receptor potential cation channel C4), mouse; test: potentiation of DAMGO EC20 TRPC4 response – cell-based, Fluo-4, HEK293 TRPC4beta/mu-opioid, confirmation (AID 2555;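 active means primary screen hit whose calcium fluorescence ratio, in both repeats, exceeds the weak agonist control mean by 3 SD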); settings: DAMGO EC20, Fluo-4 calcium flux, at 10 µM; stronger effect = higher value
[5] = target: Short transient receptor potential channel 4 (Mus musculus) (UniProt Q9QUQ5); test: blockers of DAMGO-evoked TRPC4 calcium flux – cell-based, Fluo4, HEK293 TRPC4beta/mu-opioid, confirmation (AID 2636;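 active means calcium signal cut by more than 3 SD below the full-agonist control yet still positive, in both repeats and the earlier primary screen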); settings: at 10 µM; stronger effect = higher value
[6] = target: Short transient receptor potential channel 4 (Mus musculus) (UniProt Q9QUQ5); test: blockers of DAMGO-evoked TRPC4 calcium flux – cell-based, second round, Fluo4, HEK293 TRPC4beta/mu-opioid, 1 µM, confirmation (AID 2637;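 active means calcium signal ratio cut to more than 3 SD under the fully stimulated control mean yet still positive, in both repeats and the primary screen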); settings: at 1 µM; stronger effect = higher value
[7] = target: Short transient receptor potential channel 4 (Mus musculus) (UniProt Q9QUQ5); test: potentiation of DAMGO-evoked TRPC4 calcium signal – cell-based, HEK293 TRPC4/mu-opioid, Fluo-4 calcium, EC20 DAMGO, dose response (AID 434941);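 further: calcium entry triggered by an EC20 dose of DAMGO at the co-expressed mu-opioid receptor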
[8] = target: Short transient receptor potential channel 4 (Mus musculus) (UniProt Q9QUQ5); test: block of DAMGO-driven TRPC4 calcium entry – cell-based, HEK293 TRPC4/mu-opioid, Fluo-4 calcium, dose response (AID 434942;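 active means primary screen inhibitor hit that blocks the TRPC4 channel at some tested dose, yielding a dose curve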)
[9] = target: Short transient receptor potential channel 6 (Mus musculus) (UniProt Q61143); test: TRPC6 blockade by TRPC4 inhibitor hits – cell-based, HEK293, membrane potential dye, duplicate, selectivity assay for TRPC4 inhibitor project, confirmation (AID 434948;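 active means active in primary screen and both duplicates, each dropping signal beyond three positive-control SD with fluorescence still positive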); settings: HEK293 TRPC6, membrane potential dye fluorescence, at 10 µM, stimulated with maximal-effect acetylcholine; stronger effect = higher value
[10] = target: Short transient receptor potential channel 6 (Mus musculus) (UniProt Q61143); test: TRPC6 opening by TRPC4 activator hits – cell-based, HEK293, membrane potential dye, duplicate, selectivity assay for TRPC4 activator project, confirmation (AID 434950;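 active means membrane potential signal rise above negative control mean plus 3 SD in both duplicates, also active in the earlier TRPC4 screen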;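 on activation: 0% = buffer only wells and 100% = acetylcholine maximal-effect wells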); settings: HEK293 TRPC6, membrane potential fluorescence, at 10 µM; activation: stronger effect = higher value; outcome: activation
[11] = target: Short transient receptor potential channel 6 (Mus musculus) (UniProt Q61143); test: positive modulators of mouse TRPC6 channel – HEK293 cells, membrane potential dye, duplicate, selectivity assay for TRPC4 potentiator project, confirmation (AID 434952;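 active means compound raising the membrane signal above positive-control mean plus 3 SD in both repeats, and a primary screen hit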); settings: HEK293 TRPC6, membrane potential dye fluorescence, at 10 µM, maximal acetylcholine added after compound; stronger effect = higher value
[12] = target: Short transient receptor potential channel 4 (Mus musculus) (UniProt Q9QUQ5); test: calcium flux activators in TRPC4/5HT1a cells, counter-screen for TRPC4 activator project, cell-based, second counter screen, HEK293 TRPC4/5HT1a, Fluo-4 (AID 434977;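 active means calcium signal rise above buffer-control mean plus 5 SD in both duplicates, and also a hit in the primary screen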;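 on activation: plate controls were assay buffer for no effect and maximal serotonin response for full effect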); settings: Fluo-4 calcium flux, at 10 µM; stronger effect = higher value
[13] = serotonin-gated TRPC4 signal block – cell-based, second counter screen, HEK293 TRPC4/5HT1a, Fluo-4, counter-screen for TRPC4 inhibitor project, confirmation (AID 434978;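 active means primary screen active whose calcium signal fell more than 3 SD beyond the full-serotonin control mean in both duplicate plates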;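 further: serotonin given first at submaximal then at maximal dose after compound preincubation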); settings: Fluo-4 calcium flux, at 10 µM, serotonin added to trigger calcium flux; stronger effect = higher value
[14] = test system: TRPC4 (mouse), co-expressed with 5HT1a in HEK293; test: enhancement of serotonin-evoked TRPC4 response – cell-based, second counter screen, HEK293 TRPC4/5HT1a, Fluo-4, counter-screen for TRPC4 potentiator project, confirmation (AID 434979;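 active means signal rise over 3 SD above mean of control wells given weak agonist, in both repeats and first screen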); settings: Fluo-4 calcium flux, at 10 µM, serotonin added at its EC20 dose; stronger effect = higher value
[15] = nonspecific calcium rise without TRPC4 – cell-based, HEK293 mu-opioid receptor line, counter-screen for TRPC4 activator project, confirmation (AID 449723;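 active means hit in primary screen, with calcium signal over 5 SD above buffer well mean in both duplicates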;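 further: counter screen cells carry the mu-opioid receptor alone and lack TRPC4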); settings: HEK293 mu-opioid cells, Fluo-4 calcium fluorescence, at 10 µM; stronger effect = higher value
[16] = nonspecific potentiation of DAMGO calcium response – cell-based, HEK293 mu-opioid receptor line, counter-screen for TRPC4 allosteric potentiator project, confirmation (AID 449724;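 active means calcium signal rise more than 3 SD above the low-dose agonist control mean, in both duplicate plates and the primary screen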;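 further: HEK293 cells carrying mu-opioid receptor only with no TRPC4 channel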); settings: HEK293 mu-opioid receptor cells, Fluo-4 calcium flux, at 10 µM, compound added before EC20 DAMGO stimulus; stronger effect = higher value

Sequence of Short transient receptor potential channel 4 (Mus musculus) (Q9QUQ5 whole entry, looked up): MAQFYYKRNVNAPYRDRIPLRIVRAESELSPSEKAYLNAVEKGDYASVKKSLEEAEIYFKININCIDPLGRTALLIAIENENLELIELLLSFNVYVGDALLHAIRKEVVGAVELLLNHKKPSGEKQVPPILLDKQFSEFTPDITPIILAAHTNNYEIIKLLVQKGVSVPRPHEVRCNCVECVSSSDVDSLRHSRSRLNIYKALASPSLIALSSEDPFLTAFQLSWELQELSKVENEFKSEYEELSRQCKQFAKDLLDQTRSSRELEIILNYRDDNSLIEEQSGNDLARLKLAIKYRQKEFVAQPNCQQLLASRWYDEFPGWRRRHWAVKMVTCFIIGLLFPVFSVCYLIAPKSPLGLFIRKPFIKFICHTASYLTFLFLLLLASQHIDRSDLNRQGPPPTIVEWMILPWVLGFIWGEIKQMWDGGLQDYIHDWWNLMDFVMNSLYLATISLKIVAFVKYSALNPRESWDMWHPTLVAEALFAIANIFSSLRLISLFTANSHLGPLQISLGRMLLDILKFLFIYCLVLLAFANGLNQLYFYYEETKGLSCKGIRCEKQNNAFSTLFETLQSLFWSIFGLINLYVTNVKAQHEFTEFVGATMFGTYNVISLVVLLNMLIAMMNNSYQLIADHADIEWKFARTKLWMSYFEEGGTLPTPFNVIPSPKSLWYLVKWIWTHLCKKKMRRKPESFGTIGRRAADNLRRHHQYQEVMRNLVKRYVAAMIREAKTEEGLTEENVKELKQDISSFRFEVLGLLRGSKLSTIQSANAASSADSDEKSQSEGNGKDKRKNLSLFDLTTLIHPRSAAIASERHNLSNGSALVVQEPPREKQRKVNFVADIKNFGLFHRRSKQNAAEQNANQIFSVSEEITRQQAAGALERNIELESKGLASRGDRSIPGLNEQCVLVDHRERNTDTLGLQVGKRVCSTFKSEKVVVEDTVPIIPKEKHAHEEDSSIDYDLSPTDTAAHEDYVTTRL
Sequence of Short transient receptor potential channel 6 (Mus musculus) (Q61143 whole entry, looked up): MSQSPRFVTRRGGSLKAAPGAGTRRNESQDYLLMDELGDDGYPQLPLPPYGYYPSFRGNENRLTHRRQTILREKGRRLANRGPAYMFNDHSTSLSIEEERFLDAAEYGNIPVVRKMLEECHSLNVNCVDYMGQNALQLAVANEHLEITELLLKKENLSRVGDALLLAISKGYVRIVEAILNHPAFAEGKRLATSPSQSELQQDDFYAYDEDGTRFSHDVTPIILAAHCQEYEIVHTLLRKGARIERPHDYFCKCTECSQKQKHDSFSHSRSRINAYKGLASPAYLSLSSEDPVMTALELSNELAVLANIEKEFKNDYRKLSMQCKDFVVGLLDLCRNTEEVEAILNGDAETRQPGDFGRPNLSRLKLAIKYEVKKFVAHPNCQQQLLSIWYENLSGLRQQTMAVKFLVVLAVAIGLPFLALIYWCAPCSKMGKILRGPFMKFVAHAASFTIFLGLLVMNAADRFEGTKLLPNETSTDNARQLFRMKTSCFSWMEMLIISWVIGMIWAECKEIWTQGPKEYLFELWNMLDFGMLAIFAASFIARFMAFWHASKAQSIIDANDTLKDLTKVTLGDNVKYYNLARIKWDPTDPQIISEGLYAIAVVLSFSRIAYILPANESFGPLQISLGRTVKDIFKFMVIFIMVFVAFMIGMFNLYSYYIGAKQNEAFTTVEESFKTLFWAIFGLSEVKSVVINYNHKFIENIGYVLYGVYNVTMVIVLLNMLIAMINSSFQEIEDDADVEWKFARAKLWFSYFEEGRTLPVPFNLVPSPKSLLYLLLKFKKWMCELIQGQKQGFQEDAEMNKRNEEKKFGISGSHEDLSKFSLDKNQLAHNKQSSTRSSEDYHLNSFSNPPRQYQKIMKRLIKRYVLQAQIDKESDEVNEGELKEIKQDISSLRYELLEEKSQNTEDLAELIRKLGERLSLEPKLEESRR

With `CN(CCc1ccccn1)C1CC(=O)N(c2ccc(Cl)cc2)C1=O` (centres undefined) the activation [1] was 195% (active), the activation [2] was 70% (active) and the outcome [3] was “inactive”. The outcome [4] was “inactive”, the outcome [5] was “inactive” and the outcome [6] was “inactive”. The outcome [7] was “inactive”, the outcome [8] was “inactive” and the outcome [9] was “inactive”. The outcome [10] was “inactive”, the outcome [11] was “inactive” and the activation [12] was 102% (active). For the same compound, the outcome [13] was “inactive”, the outcome [14] was “inactive” and the outcome [15] was “inactive”. For the same compound, the outcome [16] was “inactive”.
With `COc1ccc(C(CNC(=O)C2CCN(S(=O)(=O)c3ccc(F)cc3)CC2)N(C)C)cc1` (centres undefined) the activation [1] was 149% (active), the outcome [2] was “inactive” and the outcome [3] was “inactive”. For the same compound, the outcome [4] was “inactive”, the outcome [5] was “inactive” and the outcome [6] was “inactive”. For the same compound, the outcome [7] was “inactive”, the outcome [8] was “inactive” and the outcome [9] was “inactive”. The outcome [10] was “inactive”, the outcome [11] was “inactive” and the outcome [12] was “inactive”. The outcome [13] was “inactive”, the outcome [14] was “inactive” and the outcome [15] was “inactive”. The outcome [16] was “inactive”.
In the case of `CC1CN(C)C(C)c2c1oc1ccc(N)cc21` (centres undefined), the activation [1] is reported as 226% (active), the activation [2] is reported as 73% (active) and the outcome [3] is reported as “inactive”. The outcome [4] was “inactive”, the outcome [5] was “inactive” and the outcome [6] was “inactive”. For the same compound, the outcome [7] was “inactive”, the outcome [8] was “inactive” and the outcome [9] was “inactive”. The outcome [10] was “inactive”, the outcome [11] was “inactive” and the outcome [12] was “inactive”. For the same compound, the outcome [13] was “inactive”, the outcome [14] was “inactive” and the outcome [15] was “inactive”. For the same compound, the outcome [16] was “inactive”.
For `COc1cc2c(cc1OC)C(C)N(C(=O)C(NC(=O)c1ccccc1)C(C)C)CC2` (centres undefined), the activation [1] was 130% (active), the outcome [2] was “inactive” and the outcome [3] was “inactive”. For the same compound, the outcome [4] was “inactive”, the outcome [5] was “inactive” and the outcome [6] was “inactive”. The outcome [7] was “inactive”, the outcome [8] was “inactive” and the outcome [9] was “inactive”. For the same compound, the activation [10] was 31% (active), the outcome [11] was “inactive” and the outcome [12] was “inactive”. The outcome [13] was “inactive”, the outcome [14] was “inactive” and the outcome [15] was “inactive”. For the same compound, the outcome [16] was “inactive”.
For `COc1cccc(CN2CCNC(=O)C2CC(=O)N(C)CCc2ccccn2)c1` (centres undefined), the activation [1] was 186% (active), the activation [2] was 92% (active) and the outcome [3] was “inactive”. The outcome [4] was “inactive”, the outcome [5] was “inactive” and the outcome [6] was “inactive”. For the same compound, the outcome [7] was “inactive”, the outcome [8] was “inactive” and the outcome [9] was “inactive”. The outcome [10] was “inactive”, the outcome [11] was “inactive” and the activation [12] was 39% (active). The outcome [13] was “inactive”, the outcome [14] was “inactive” and the outcome [15] was “inactive”. For the same compound, the outcome [16] was “inactive”.
In the case of `COc1ccc(CN2CCC(N(CCc3ccccc3)Cc3ccccc3)CC2)c(OC)c1`, the activation [1] is reported as 95% (active), the outcome [2] is reported as “inactive” and the outcome [3] is reported as “inactive”. The outcome [4] was “inactive”, the outcome [5] was “inactive” and the outcome [6] was “inactive”. The outcome [7] was “inactive”, the outcome [8] was “inactive” and the outcome [9] was “inactive”. The activation [10] was 44% (active), the outcome [11] was “inactive” and the outcome [12] was “inactive”. For the same compound, the outcome [13] was “inactive”, the outcome [14] was “inactive” and the outcome [15] was “inactive”. The outcome [16] was “inactive”.
For `CCN1CCN(c2c(Cl)cccc2NC(=O)c2ccc([N+](=O)[O-])cc2)CC1`, the activation [1] was 80% (active), the outcome [2] was “inactive” and the outcome [3] was “inactive”. The outcome [4] was “inactive”, the outcome [5] was “inactive” and the outcome [6] was “inactive”. The outcome [7] was “inactive”, the outcome [8] was “inactive” and the outcome [9] was “inactive”. For the same compound, the outcome [10] was “inactive”, the outcome [11] was “inactive” and the activation [12] was 7.83% (active). For the same compound, the outcome [13] was “inactive”, the outcome [14] was “inactive” and the outcome [15] was “inactive”. The outcome [16] was “inactive”.
In the case of `CCC(=O)N1CCc2cc(Br)cc(S(=O)(=O)NCCCN(C)Cc3ccccc3)c21`, the activation [1] is reported as 116% (active), the activation [2] is reported as 65% (active) and the outcome [3] is reported as “inactive”. The outcome [4] was “inactive”, the outcome [5] was “inactive” and the outcome [6] was “inactive”. For the same compound, the outcome [7] was “inactive”, the outcome [8] was “inactive” and the outcome [9] was “inactive”. The activation [10] was 55% (active), the outcome [11] was “inactive” and the activation [12] was 33.1% (active). The outcome [13] was “inactive”, the potentiation [14] was 26.2% (active) and the outcome [15] was “inactive”. For the same compound, the outcome [16] was “inactive”.
With `COc1cccc(C(=O)OC2CCCN(C)C2)c1` (centres undefined) the activation [1] was 135% (active), the activation [2] was 85% (active) and the outcome [3] was “inactive”. The outcome [4] was “inactive”, the outcome [5] was “inactive” and the outcome [6] was “inactive”. The outcome [7] was “inactive”, the outcome [8] was “inactive” and the outcome [9] was “inactive”. For the same compound, the activation [10] was 43% (active), the outcome [11] was “inactive” and the activation [12] was 48.9% (active). The outcome [13] was “inactive”, the outcome [14] was “inactive” and the outcome [15] was “inactive”. For the same compound, the outcome [16] was “inactive”.
In the case of `COc1ccc(C(=O)C2CCCN(C3Cc4ccccc4C3)C2)cc1OC` (centres undefined), the activation [1] is reported as 128% (active), the outcome [2] is reported as “inactive” and the outcome [3] is reported as “inactive”. For the same compound, the outcome [4] was “inactive”, the outcome [5] was “inactive” and the outcome [6] was “inactive”. For the same compound, the outcome [7] was “inactive”, the outcome [8] was “inactive” and the outcome [9] was “inactive”. The activation [10] was 81.5% (active), the outcome [11] was “inactive” and the activation [12] was 110% (active). The outcome [13] was “inactive”, the outcome [14] was “inactive” and the outcome [15] was “inactive”. The outcome [16] was “inactive”.
For `Fc1ccc(-c2nn(-c3ccccc3)cc2CNCc2ccccc2)cc1`, the outcome [1] was “inactive”, the outcome [2] was “inactive” and the outcome [3] was “inactive”. The outcome [4] was “inactive”, the outcome [5] was “inactive” and the outcome [6] was “inactive”. The outcome [7] was “inactive”, the outcome [8] was “inactive” and the outcome [9] was “inactive”. The outcome [10] was “inactive”, the outcome [11] was “inactive” and the outcome [12] was “inactive”. The outcome [13] was “inactive”, the outcome [14] was “inactive” and the outcome [15] was “inactive”. For the same compound, the outcome [16] was “inactive”.
For `COc1ccc(C(CNC(=O)COc2ccccc2OC)N(C)C)cc1OC` (centres undefined), the activation [1] was 133% (active), the outcome [2] was “inactive” and the outcome [3] was “inactive”. The outcome [4] was “inactive”, the outcome [5] was “inactive” and the outcome [6] was “inactive”. For the same compound, the outcome [7] was “inactive”, the outcome [8] was “inactive” and the outcome [9] was “inactive”. The activation [10] was 35% (active), the outcome [11] was “inactive” and the outcome [12] was “inactive”. For the same compound, the outcome [13] was “inactive”, the outcome [14] was “inactive” and the outcome [15] was “inactive”. For the same compound, the outcome [16] was “inactive”.
For `Cc1onc(-c2ccccc2)c1C(=O)NNC(=S)NC(=O)c1ccc2c(c1)OCO2`, the activation [1] was 55% (active), the outcome [2] was “inactive” and the outcome [3] was “inactive”. The outcome [4] was “inactive”, the outcome [5] was “inactive” and the outcome [6] was “inactive”. For the same compound, the outcome [7] was “inactive”, the outcome [8] was “inactive” and the outcome [9] was “inactive”. The outcome [10] was “inactive”, the outcome [11] was “inactive” and the activation [12] was 56.5% (active). The outcome [13] was “inactive”, the outcome [14] was “inactive” and the outcome [15] was “inactive”. For the same compound, the outcome [16] was “inactive”.
For `CC1CC(C)CN(CCCNS(=O)(=O)c2cc(Br)cc3c2N(C(=O)C2CC2)CC3)C1` (centres undefined), the activation [1] was 139% (active), the activation [2] was 114% (active) and the outcome [3] was “inactive”. For the same compound, the outcome [4] was “inactive”, the outcome [5] was “inactive” and the outcome [6] was “inactive”. For the same compound, the outcome [7] was “inactive”, the outcome [8] was “inactive” and the outcome [9] was “inactive”. For the same compound, the activation [10] was 30% (active), the outcome [11] was “inactive” and the activation [12] was 64.6% (active). For the same compound, the outcome [13] was “inactive”, the outcome [14] was “inactive” and the outcome [15] was “inactive”. The outcome [16] was “inactive”.
